Measurements published in ChEMBL document CHEMBL3988442, “University of Dundee, Small-Polar-MMV Screening Library” (2021).
Screen size: about 48,000 compounds; about 13,000 (27%) showed an effect of 50% or more. The list shows a part of the results.

tested on: Wolbachia pipientis; experiment: Anti-Wolbachia Cell-Based Screen; assay type: functional; set-up: scale not given: in the data most compounds retested in dose-response had high values; conditions: 5 µM

| Structure (SMILES) | Percent Effect [%] |
| --- | --- |
| CC(=O)N1CCC(n2nccc2-c2cnc(NCCO)nc2)CC1 | 90.32 |
| N#Cc1cccnc1N1CCN(C(=O)CCC(=O)c2cccs2)CC1 | 2.306 |
| CN(Cc1nc(C(F)(F)F)cs1)C(=O)CCc1ccccn1 | 104.8 |
| COc1ccc(-n2ncc(C(=O)NCC3COC(C)(C)O3)c2N)cc1 (stereo not given) | -3.479 |
| CCCN1CCCC1c1nc(Cc2ccc(F)cc2)no1 (stereo not given) | -11.63 |
| O=C(C[S+]([O-])Cc1csc(C2CCCC2)n1)Nc1ccccc1 (stereo not given) | 0.09199 |
| O=C(N[C@@H]1CCNC[C@H]1O)c1cc(F)cc(Cl)c1 | 0.509 |
| O=C(O)C(F)(F)F.O=C(O)C(F)(F)F.O=C(O)c1cc2c(nc1-c1ccsc1)CCN(C1CCOC1)CC2 (stereo not given) | -18.13 |
| COc1ccc(CCN2CCC(N3CCN(C)C3=O)CC2)cc1 | -2.52 |
| CCN(CC)C(CNS(=O)(=O)c1ccc(C(=O)NC)cc1)c1ccco1 (stereo not given) | 0.6188 |
| CC(C)Cc1cc(C(=O)N2CCCN(c3cccnn3)CC2)[nH]n1 | -1.538 |
| Cc1ccc(C(=O)NCCNC(=O)c2cncnc2C)cc1F | -5.207 |
| CN1CCN(c2ccc3ccc(C(=O)N4CCCO4)cn23)CC1.O=C(O)C(F)(F)F | 0.4274 |
| COc1ccc(N2Cc3n[nH]c(=O)n3C2=O)cc1 | -0.5114 |
| CCCc1nc(C(=O)N2C[C@H](CO)C[C@H](CN3CCOCC3)C2)cs1 | -13.1 |
| CN(CC(=O)N1CCCC(n2ccnc2)C1)c1cnccn1 (stereo not given) | -4.389 |
| c1cc2c(cc1C1CCCN1Cc1nnnn1C1CC1)OCCO2 (stereo not given) | -7.859 |
| O=c1[nH]nc2n1CCN(S(=O)(=O)c1ccccc1Cl)C2 | -39.65 |
| CCS(=O)(=O)N1CCc2c(cccc2NCc2ncc[nH]2)C1 | -10.34 |
| COCc1nc(C(=O)NS(=O)(=O)c2ccc(C)cc2C)cs1 | -13.89 |
| Cc1nc(CN(CCc2ccccc2)C2CCN(C)CC2)no1 | -15.44 |
| O=C(c1ccco1)N1Cc2nccn2CC(Cn2ncccc2=O)C1 (stereo not given) | 108.6 |
| COc1ccc(N2CCC(NC(=O)c3ccc(C#N)cc3)CC2)cc1 | 89.14 |
| NS(=O)(=O)N1CCc2ccc(NC(=O)CC(F)(F)F)cc21 | -10.92 |
| Cc1nc(C)n(CC2CCCCN2CC(=O)Nc2ccncc2)n1 (stereo not given) | -2.552 |
| COCCCN1CCC(c2nc3c([nH]2)CC(C)(C)CNC3=O)C1 (stereo not given) | -5.99 |
| CCCOCCOC(=O)c1ccc2c(c1)[nH]c(=O)n2C | -3.927 |

| Structure (SMILES) | Percent Effect [%] |
| --- | --- |
| CN(C)Cc1cn2c(n1)CN(C1CCOC1)CC2 (stereo not given) | 93.96 |
| O=C1CCCN1CCc1noc(-c2ccc(Cl)cc2)n1 | 5.135 |
| Cc1nncn1CCNC(=O)C(C)(C)c1cccc(C(F)(F)F)c1 | 2.023 |
| CC(C)(C)c1n[nH]cc1CNC1CCC(C(F)(F)F)CC1.Cl (stereo not given) | 89.77 |
| N#CCC(=O)NCc1nnc2n1CCN(Cc1cccs1)C2 | 6.584 |
| Cc1[nH]c2c(C)ccc(C)c2c1CC(=O)NCC(O)c1cccnc1 (stereo not given) | 0.3243 |
| CO[C@H]1CN(Cc2ccccc2F)C[C@@]12CCCO2 | 78.59 |
| CCSCCNc1nc2c(s1)c(C)nn2C | 7.108 |
| Cc1cc(=O)n2nc(Oc3ccc(F)c(F)c3)sc2n1 | 78.71 |
| COc1ncc(C2(O)CCN(Cc3ccccc3O)CC2)c(OC)n1 | -6.313 |
| CC(Cn1ccnc1)NC(=O)N1CCN(Cc2cccs2)CC1 (stereo not given) | 97.63 |
| O=C(NC1CCN(c2ncccn2)CC1)c1cc2c(cc1O)CCCC2 | 1.017 |
| N#CC(NC(=O)c1cccc2c1OCCO2)c1ccc(F)cc1F (stereo not given) | -4.984 |
| N#Cc1cccc(C(=O)N2C[C@H]3CC[C@@H]2CN(C(=O)C2CCC2)C3)c1 | -9.215 |
| O=C(NCC1CC1)C1CSCN1S(=O)(=O)c1cccc(F)c1 (stereo not given) | -6.551 |
| CC(=O)NCc1ccc(C(=O)N2CCCC2c2cnn(C)c2)s1 (stereo not given) | 110.6 |
| CN(C)C(=O)CCN1CC(c2ccccc2)(c2ccccc2)CCC1=O | -7.363 |
| NC(=O)CN(CC(=O)NCc1cc(F)cc(F)c1)C1CCCC1 | 2.456 |
| COCCN(Cc1ccncc1)C(=O)CCSCc1ccc(F)cc1 | -3.369 |
| Cc1cc(C(=O)N2CCCC2)ccc1NCCOCC(F)(F)F | -22.68 |
| O=C(O)c1nc(SCc2ccccc2)ncc1Br | 220.2 |
| O=C(C[C@H]1[C@H]2CN(C(=O)Cc3ccccn3)C[C@@H]12)Nc1cccnc1 | -5.449 |
| CC(C)n1ccnc1CN1C(=O)OC[C@@H]1c1ccccc1 | 11.77 |
| Cc1cc(-c2nn3c(C4CC4)nnc3s2)on1 | 189.6 |
| CCC(CC)CN1CCC(n2cc(C3CCCC3)nn2)CC1 | 4.235 |
| COCCCNC(=O)CN(C)C(C)c1nc(C(C)C)no1 (stereo not given) | 126.4 |
| Cc1ccc(C(N)=O)c(N2C[C@H]3OC(=O)N(C4CCCC4)[C@H]3C2)n1 | 112.7 |

| Structure (SMILES) | Percent Effect [%] |
| --- | --- |
| Cc1ccc(-c2nc(CN3CCc4c(ncn4C)C3)cs2)o1 | 0.8085 |
| COc1ccccc1NC(=O)NCc1nnc(SC)n1C | 134.3 |
| COc1cccc(OCCNCc2ccccc2)c1.O=C(O)C(=O)O | 105.9 |
| Cc1ccc(C(=O)N2CCN(Cc3nc(C(C)C)no3)CC2)c(=O)[nH]1 | -11.93 |
| COc1c(C2CCCN2C(=O)CCNc2ncccn2)c(C)nn1C (stereo not given) | 119.8 |
| CC(=O)c1cccc(NC(=O)CN2CCCC(C3OCCO3)C2)c1 (stereo not given) | 1.142 |
| C[C@]1(O)CN(CCC(N)=O)CC[C@@H]1Oc1cccc(F)c1 | 109.4 |
| O=C(C1CCCC1)N1CC2(CCCN(C3COC3)C2)Cc2ccccc21 (stereo not given) | 99.05 |
| CCCC(=O)NC1CCCN(c2nc3ccccc3cc2CO)C1 (stereo not given) | 0.5391 |
| Cl.NC(c1ccc(Cl)cc1)c1cccs1 (stereo not given) | -4.089 |
| O=C(Nc1ccc(F)cc1)C1CNCCN1C(=O)CSc1ccncc1 (stereo not given) | -2.751 |
| CC(C)Cc1cc(C(=O)NCC2CCN(c3ccccc3F)C2)on1 (stereo not given) | -10.11 |
| CSCCC(=O)N1CCc2c(ncnc2N2CCOCC2)C1 | -13.57 |
| CNc1nc(C)cc(NCc2cc(C)cc3c(C)c(C)[nH]c23)n1 | -6.475 |
| NC(=O)CN1CCC(C(=O)NCc2ccc3nonc3c2)CC1 | -14.82 |
| CC(C)NC(=O)[C@H]1C[C@@H]2[C@@H](C1)OCCN2Cc1ccco1.O=C(O)C(F)(F)F | 1.513 |
| CC(c1ccc(F)c(F)c1)N(C)CCS(=O)(=O)CCC(N)=O (stereo not given) | 2.944 |
| Cc1ncc(C(=O)N2CC[C@@]3(O)CCN(C(=O)N(C)C)C[C@H]3C2)cn1 | -6.772 |
| Cc1ccc(CNC(=O)c2cc(CN3CCC(O)CC3)on2)s1 | -1.351 |
| CCc1noc(CSc2n[nH]c(-c3ccccn3)n2)n1 | -7.886 |
| N[C@H]1CN(C(=O)c2ccc(CO)cc2)C[C@@H]1C1CC1 | -11.41 |
| COc1cc(N2CCC3(CC2)CC(N2CCN(C)CC2)CO3)ncn1.O=C(O)C(F)(F)F.O=C(O)C(F)(F)F (stereo not given) | -26.84 |
| Cc1c(Cl)cccc1NC(=O)c1nc[nH]n1 | 83.83 |
| Cc1nc2cc(=O)[nH]n2c(C)c1CC(=O)Nc1ccc2ccccc2n1 | -9.33 |
| CCc1noc(CN(C)C(=O)COc2cc(Cl)cc(Cl)c2)n1 | -5.267 |
| CC(C)=CCC/C(C)=C\CNCc1ccco1 | -4.355 |
| CC(C)c1noc(C(C)N2CCN(c3ccc(C#N)cn3)CC2)n1 (stereo not given) | 186.4 |

| Structure (SMILES) | Percent Effect [%] |
| --- | --- |
| COCC(=O)NC[C@H]1CC[C@H](c2nnc(-c3cccnc3)o2)CC1 | 199.6 |
| c1ccc2sc(CN3CCOC(Cn4cccn4)C3)nc2c1 (stereo not given) | 18.8 |
| Cn1cnc2c1CCN(CC(=O)NC1CCCCNC1=O)C2 (stereo not given) | 2.624 |
| CC(C)Cc1cc(C(=O)N2CCCN(c3ncccn3)CC2)[nH]n1 | -10.26 |
| COCCn1c2c(ccc1=O)CC(NCc1cnn(C)c1)CC2 (stereo not given) | 90.26 |
| Cc1cc(C)cc(N2CCN(C(=O)C3CN(C)C(=O)N3)CC2=O)c1 (stereo not given) | 83.41 |
| CC1N(c2cnn(C)c2)C(=O)COC12CCN(Cc1ccoc1)CC2 (stereo not given) | 110.5 |
| CCN(Cc1cccc2c1OCO2)C(=O)NCCOC | 78.96 |
| Cc1nc(CN2CCCC(NCc3csc(C(C)(C)C)n3)C2)no1 (stereo not given) | 82.03 |
| CC(=O)Nc1nc(C(=O)N2CCCCC2Cn2cc(C)cn2)cs1 (stereo not given) | 67.59 |
| CCOC(=O)N1[C@@H](c2ccco2)[C@@H](CO)C[C@]12CCCCNC2=O | 109.7 |
| CC(C)Cc1cc(NC(=O)c2ccc[nH]2)n(C)n1 | 5.511 |
| Cc1ccoc1C(=O)N1CCO[C@H]2[C@H](OCCN(C)C)CC[C@@H]21.O=C(O)C(F)(F)F | -19.8 |
| CN1CCN(C(=O)NCCc2ccc(F)cc2)[C@H]2CS(=O)(=O)C[C@H]21 | 8.781 |
| CC(=O)NC(C)C(=O)Nc1ccc(OCc2cccc(F)c2)cc1C (stereo not given) | -4.537 |
| CCc1ccc(S(=O)(=O)Nc2cnc(N3CCOCC3)nc2)cc1 | 1.019 |
| O=C(O)C(F)(F)F.O=C(O)C(F)(F)F.c1cncc(CN2Cc3nccn3CC(Cn3cccn3)C2)c1 (stereo not given) | 90.07 |
| Cc1nc(-c2cccc(C#N)c2)nn1CC1(O)CCCCC1 | -14.51 |
| CC(C)CN1CCS(=O)(=O)[C@@H]2CCN(S(=O)(=O)c3ccccc3)CC[C@@H]21.O=C(O)C(F)(F)F | -6.866 |
| CC(C)c1ccc(OCCNC(=O)c2ccoc2)cc1 | 6.267 |
| OC1(CN2CCCC2)CCCN(Cc2ccc(F)cc2Cl)C1 (stereo not given) | -5.76 |
| O=C(Nc1ccccc1CCO)c1cccc(CN2CC[C@H](O)C2)c1 | -8.564 |
| O=C(CN1CCN(CCO)CC1)NCCc1c(F)cccc1F | 0.9837 |
| CCCn1cnnc1CNC1CCCC1 | -7.935 |
